# Reference: the supplement of paper PMC7156485
# Counter-ions that a name gives are not always drawn. ± gives the standard deviation of the averaged measurements.
# What was measured:
# Conditions in all cases: concentration: 10 µM; 24 h
# HCC1569 [1] = assay: cell number relative to DMSO (% of DMSO); higher = more cells (less growth inhibition / toxicity)
# Method in brief: (§1)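 Cells were seeded at 800 per well in 384-well plates with RPMI containing 10% FBS; both HCC1569 and TDF lines were used. Compounds were added at 10 µM for 24 h at 37 °C, in triplicate, before fixation in 3.7% formaldehyde and staining with a rabbit anti-H1.0 antibody, an AlexaFluor 647 secondary and DAPI. H1.0 nuclear intensity or cell number is reported as percent of the plate control using the median of replicates, and HCC1569 values were smoothed for positional effects.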
# TDF [2] = assay: as above
# Method in brief: as §1
# TDF [3] = assay: H1.0 immunofluorescence intensity relative to DMSO (% of DMSO); higher = stronger H1.0 induction, active = 120 or more
# Method in brief: as §1
# HCC1569 [4] = assay: H1.0 immunofluorescence intensity relative to DMSO (% of DMSO); higher = stronger H1.0 induction, active = 140 or more
# Method in brief: as §1
# 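For H1.0 immunofluorescence intensity relative to DMSO in this document: TDF is a line of transformed human dermal fibroblasts of mesenchymal origin.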
# 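For cell number relative to DMSO in this document: TDF denotes transformed human dermal fibroblasts of mesenchymal origin.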
SMILES,cell number (HCC1569 [1]),cell number (TDF [2]),H1.0 immunofluorescence intensity (TDF [3]),H1.0 immunofluorescence intensity (HCC1569 [4])
NC(=O)c1cccc(-c2cc(Nc3ccc(OC(F)(F)F)cc3)ncn2)c1 [Bcr-abl Inhibitor],89.5,92.8,98.5 (inactive),124 (inactive)
CCCCCC(O)CC(=O)CCc1ccc(O)c(OC)c1 (configuration not stated) [Gingerol],99.3,97.2,92.9 (inactive),85.8 (inactive)
CCCCS(=O)(=O)N[C@@H](Cc1ccc(OCCCCC2CCNCC2)cc1)C(=O)O.Cl.O,99.8,102,97.7 (inactive),104 (inactive)
CN(C)CCOC(=O)COc1ccc(Cl)cc1.Cl [Centrophenoxine hydrochloride],101,98.6,103 (inactive),107 (inactive)
"Cl.c1ccc(C2CN3CCSC3=N2)cc1 (single isomer, unassigned; (-)) [(-)-Tetramisole hydrochloride]",108,97.3,92.4 (inactive),98.7 (inactive)
"OC[C@@H](O)[C@H]1NC[C@@H](O)[C@H]1O [1,4-Dideoxy-1,4-imino-D-mannitol hydrochloride]",99.9,104,87.9 (inactive),90.9 (inactive)
O=c1cc(-c2cccc3c2Sc2ccccc2S3)oc(N2CCOCC2)c1,83.2,97.9,94.5 (inactive),145 (active)
CC(CN1CCC(Cc2ccccc2)CC1)C(O)c1ccc(O)cc1.Cl (configuration not stated) [Ro 25-6981 hydrochloride],105,101,86.4 (inactive),96.6 (inactive)
CCCc1cc(C(N)=S)ccn1 [Prothionamide],106,97.3,99.4 (inactive),103 (inactive)
COc1ccnc(CS(=O)c2nc3ccc(OC(F)F)cc3[nH]2)c1OC (configuration not stated) [Pantoprazole],100,105,102 (inactive),103 (inactive)
CC1=CCC2(C)CCC(O)(C(C)C)C2C(OC(=O)c2ccc(O)cc2)C1 (configuration not stated) [Ferutinin],102,102,97.8 (inactive),107 (inactive)
COc1cc2ncnc(Nc3ccc(Cl)cc3F)c2cc1OC.Cl,83.3,102,95.7 (inactive),141 (active)
NC(N)=Nc1nc(CSCCC(N)=NS(N)(=O)=O)cs1,103,110,91.1 (inactive),108 (inactive)
CC(C(O)c1ccc(O)cc1)N1CCC(Cc2ccccc2)CC1 (configuration not stated) [Ifenprodil tartrate],104,102,94.5 (inactive),98.5 (inactive)
CC(C)NCC(O)c1ccc(O)c(O)c1.O=C(O)C(O)C(O)C(=O)O (stereo not drawn) [R(-)-Isoproterenol (+)-bitartrate],99.2,79.3,99 (inactive),120 (inactive)
CC(C)Cn1c(=O)n(C)c(=O)c2[nH]cnc21 [3-Isobutyl-1-methylxanthine],114,118,90.5 (inactive),88.2 (inactive)
O=[N+]([O-])c1cccc2c(Br)[nH]nc12 [3-Bromo-7-nitroindazole],116,113,103 (inactive),91.9 (inactive)
COc1cc2ncnc(Nc3cccc(Cl)c3)c2cc1OC,83.8,88,99.4 (inactive),111 (inactive)
CCCCCCCCCCCCCC(=O)O [Tetradecanoic acid],99.4,104,97.8 (inactive),102 (inactive)
C[N+]1(C)CCCC1C(=O)[O-].Cl (configuration not stated),96.1,115,95.9 (inactive),109 (inactive)
CCCCCCCCCCCCCCCC(O)C(CO)NC(=O)CCCCCCC (configuration not stated) [C8 Dihydroceramide],100,104,97.1 (inactive),108 (inactive)
Nc1ncnc2n[nH]c(Nc3ccc(F)cc3)c12,95.7,102,90.1 (inactive),118 (inactive)
CCN1CCN(c2cc3c(cc2F)c(=O)c(C(=O)O)cn3C2CC2)CC1 [Enrofloxacin],101,106,96.4 (inactive),110 (inactive)
CC=CC(=O)N(CC)c1ccccc1C [Crotamiton],103,98.5,101 (inactive),104 (inactive)
CC1=C(C(=O)O)N2C(=O)C(NC(=O)C(N)C3=CCC=CC3)C2SC1 (configuration not stated) [Cephadrine],100,101,96.3 (inactive),88 (inactive)
Cn1c(=O)c(-c2c(Cl)cccc2Cl)cc2cnc(Nc3cccc(C(=O)O)c3)nc21,69.7,111,95.7 (inactive),156 (active)
CCCCCCCCC(O)C=CC=CC=CC(O)CCCC(=O)O (configuration not stated) [Leukotriene B3],101,93.8,98.7 (inactive),104 (inactive)

SMILES,cell number (HCC1569 [1]),cell number (TDF [2]),H1.0 immunofluorescence intensity (TDF [3]),H1.0 immunofluorescence intensity (HCC1569 [4])
CCC(C)C(O)C(C)C(=O)C(C)C=C(C)CC(C)C1OC(=O)C1CC (configuration not stated) [Ebelactone B],102,104,99.9 (inactive),89.2 (inactive)
Cl.NC(N)=NC(=O)Cc1c(Cl)cccc1Cl [Guanfacine hydrochloride],104,114,86.8 (inactive),91.5 (inactive)
CC(C)C1CCC(C(=O)NC(Cc2ccccc2)C(=O)O)CC1 (configuration not stated) [Nateglinide],105,112,96.1 (inactive),102 (inactive)
CCCCCC=CCC=CC=CC=CC(SCC(N)C(=O)O)C(O)CCCC(=O)O (configuration not stated) [Leukotriene E4],103,101,92.6 (inactive),102 (inactive)
CC(O)C1C(=O)N2C(C(=O)O)=C(SCCN=CN)CC12 (configuration not stated) [Imipenem],111,109,97.1 (inactive),102 (inactive)
C(=Cc1ccccc1)CN1CCN(C(c2ccccc2)c2ccccc2)CC1 [Cinnarizine],74.9,74.1,106 (inactive),101 (inactive)
CC12CCC(=O)C=C1CCC1C2CCC2(C)C1CCC2(O)C(=O)CO (configuration not stated) [Cortexolone],98.2,99.3,90.2 (inactive),96.2 (inactive)
CCC=CCC=CCC=CCC=CCC=CCC=CCCC(=O)O [Docosahexaenoic acid],99.8 ± 4.3,97.5 ± 3.1,104 (inactive),105 (inactive)
O=c1cc(O)cc(C=Cc2ccc(O)c(O)c2)o1 [Hispidin],97.3,94.8,97 (inactive),108 (inactive)
CCCCCC(O)C=CC1C(O)CC(=O)C1CCCCCCC(=O)O (configuration not stated) [Prostaglandin E1],102 ± 2,109 ± 10,92.4 (inactive),101 (inactive)
Ic1cccc(CSc2nnc(-c3ccncc3)o2)c1 [GSK-3b Inhibitor II],93.5,106,102 (inactive),117 (inactive)
Cc1nc2n(c(=O)c1CCN1CCC(c3noc4cc(F)ccc34)CC1)CCCC2 [Risperidone],100 ± 3,99.6 ± 4,93.1 (inactive),107 (inactive)
NC(=O)CC[C@H](N)C(=O)O [L-Glutamine],100,112,91.4 (inactive),105 (inactive)
CCN(CC)CCCC(C)Nc1c2ccc(Cl)cc2nc2ccc(OC)cc12 (configuration not stated) [Quinacrine],89.3,39.5,118 (inactive),180 (active)
CC1CC2OC2C=CC=CC(=O)Cc2c(Cl)c(O)cc(O)c2C(=O)O1 (configuration not stated) [Radicicol],66.2,15.9,133 (active),121 (inactive)
O=C(CCCN1CCC(O)(c2ccc(Cl)cc2)CC1)c1ccc(F)cc1 [Haloperidol],91 ± 7.7,92.6 ± 3.7,101 (inactive),117 (inactive)
O=C(O)c1cc(N(Cc2ccccc2O)Cc2cc(O)ccc2O)ccc1O [Lavendustin A],105,89.4,108 (inactive),97.9 (inactive)
N[C@H](CCC(=O)NCS(=O)(=O)O)C(=O)O [gamma-D-Glutamylaminomethylsulfonic acid],101,109,96.1 (inactive),93.6 (inactive)
Cl.NC(N)=NC(=O)c1nc(Cl)c(N)nc1N [Amiloride hydrochloride],99.3,100,97.6 (inactive),96.9 (inactive)
O=C(NCCO)c1cc(C(=O)NCCO)cc(C(=O)NCCO)c1,102,104,95.2 (inactive),96.8 (inactive)
Nc1nccc2c1ncn2C1OC(CO)C(O)C1O (configuration not stated) [3-deazaadenosine],97,88.2,93.7 (inactive),88.8 (inactive)
CC12CCC(=O)C=C1CCC1C2C(O)CC2(C)C1CCC2(O)C(=O)CO (configuration not stated) [Hydrocortisone],98.68 ± 0.34,102 ± 9.9,86.3 (inactive),105 (inactive)
"Cl.Cl.O=S(=O)(NCCNCC=Cc1ccc(Br)cc1)c1cccc2cnccc12 [H-89, Dihydrochloride]",96.6,110,92.7 (inactive),129 (inactive)
NC(N)=NCCC[C@H](N)C(=O)O [L-Arginine],102,107,93.7 (inactive),98.6 (inactive)
COc1cc2ncnc(Nc3ccc(OCc4ccccc4)cc3)c2cc1OC [EGFR/ErbB-2 Inhibitor],88.7,92.5,103 (inactive),121 (inactive)
Cc1ccccc1C(OCCN(C)C)c1ccccc1.O=C(O)CC(O)(CC(=O)O)C(=O)O (configuration not stated) [Orphenadrine citrate],111,113,91.6 (inactive),96.1 (inactive)
